Results taken from ChEMBL document CHEMBL3433997, “St. Jude Leishmania screening dataset” (2016).

Tests used:
Format in all cases: functional
[1] = biological target: Solute carrier family 2, facilitated glucose transporter member 1 (Homo sapiens) (UniProt P11166); experiment: ST_JUDE_LEISH: Cytotoxicity at 2uM final concentration against transgenic Leishmania Mexicana promastigotes LmGLUT1 that are glucose transport deficient and complemented with the human glucose transporter GLUT1. Activity is measured by DNA content using SYBR green in vitro
[2] = biological target: Hexose transporter 1 (Plasmodium falciparum) (UniProt O97467); experiment: ST_JUDE_LEISH: Cytotoxicity at 2uM final concentration against transgenic Leishmania Mexicana promastigotes LmPfHT that are glucose transport deficient and complemented with the Plasmodium falciparum hexose transporter. Activity is measured by DNA content using SYBR green in vitro
[3] = biological target: Glucose transporter (Leishmania mexicana) (UniProt O61059); experiment: ST_JUDE_LEISH: Cytotoxicity at 2uM final concentration against transgenic Leishmania Mexicana promastigotes LmGT2 that are glucose transport deficient and complemented with the L. Mexicana glucose transporter 2. Activity is measured by DNA content using SYBR green in vitro

Chain of Solute carrier family 2, facilitated glucose transporter member 1 (Homo sapiens) (P11166 whole entry): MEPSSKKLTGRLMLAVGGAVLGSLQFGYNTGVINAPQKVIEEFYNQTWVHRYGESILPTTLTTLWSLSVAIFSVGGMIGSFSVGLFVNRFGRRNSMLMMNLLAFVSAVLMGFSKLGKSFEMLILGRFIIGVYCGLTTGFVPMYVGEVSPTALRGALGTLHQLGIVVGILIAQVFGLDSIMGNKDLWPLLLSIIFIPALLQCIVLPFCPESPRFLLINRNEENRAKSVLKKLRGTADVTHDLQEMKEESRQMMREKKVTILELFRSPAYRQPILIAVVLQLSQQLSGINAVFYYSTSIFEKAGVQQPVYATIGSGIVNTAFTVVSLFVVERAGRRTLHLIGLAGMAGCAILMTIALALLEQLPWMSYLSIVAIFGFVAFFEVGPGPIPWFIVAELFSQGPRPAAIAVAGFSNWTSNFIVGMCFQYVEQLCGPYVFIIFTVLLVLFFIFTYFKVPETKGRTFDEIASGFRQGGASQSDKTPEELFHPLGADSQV

## CN1CCN(CCCN(Cc2csc(-c3ccc(CNCc4ccccc4)cc3)n2)C(=O)c2cc(F)cc(F)c2)CC1
[1]
  inhibition: 4.63%
[2]
  inhibition: 2.02%
[3]
  inhibition: 1.42%

## CCc1cn2c3c(cc(C(=O)N[C@@H](Cc4ccccc4)[C@H](O)CNCC(C)C)cc13)N(C)S(=O)(=O)CC2
[1]
  inhibition: 3.97%
[2]
  inhibition: 4.71%
[3]
  inhibition: 3.3%

## O=C(Nc1cccc(C(F)(F)F)c1)c1cccc(S(=O)(=O)NCC2CCCN(CC3CCCCC3)C2)c1 (stereo not drawn)
[1]
  inhibition: -0.44%
[2]
  inhibition: 0.12%
[3]
  inhibition: -2.09%

## COc1ccc(CNCc2ccc(-c3ccc(-c4nc5cc(C(F)(F)F)ccc5[nH]4)cc3)cc2)cc1
[1]
  inhibition: 3.97%
[2]
  inhibition: 1.19%
[3]
  inhibition: 3.06%

## COc1ccc(N2CCN(CCCCNC(=O)c3ccc(NC(=O)c4cccc(Cl)c4)cc3)CC2)c(OC)c1
[1]
  inhibition: 3.81%
[2]
  inhibition: 0.48%
[3]
  inhibition: 4.97%

## O=c1[nH]c2c(cc1CNC1CCCCC1)c(-c1ccc(F)cc1)nn2-c1ccccc1
[1]
  inhibition: -1.4%
[2]
  inhibition: -1.47%
[3]
  inhibition: 0.4%

## C[C@@H](NC(=O)NC(CCN1CCC2(CC1)CN(S(C)(=O)=O)c1ccccc12)c1ccc(Cl)c(Cl)c1)c1ccccc1 (stereo partly drawn)
[1]
  inhibition: 0.39%
[2]
  inhibition: 4.43%
[3]
  inhibition: -3.56%

## O=C(Cc1cccs1)NC(CCCN1CCC(Oc2cccc(Cl)c2)CC1)c1ccc(Cl)c(Cl)c1 (stereo not drawn)
[1]
  inhibition: 1.97%
[2]
  inhibition: -1.59%
[3]
  inhibition: -1.89%

## Cc1ccc(OC2CCN(c3ccc(C(=O)NC4CC4)cn3)CC2)cc1
[1]
  inhibition: 0.24%
[2]
  inhibition: 2.06%
[3]
  inhibition: 1.55%

## CCCCCN1CCCC(NS(=O)(=O)c2ccc(C(=O)Nc3cccc(C(F)(F)F)c3)cc2)C1 (stereo not drawn)
[1]
  inhibition: 1.16%
[2]
  inhibition: 2.32%
[3]
  inhibition: 0.39%

## O=C(NCC1CC1)C1CCN(C(c2ccccc2)c2cc(F)cc(F)c2)CC1 (stereo not drawn)
[1]
  inhibition: 3.61%
[2]
  inhibition: 3.92%
[3]
  inhibition: -1.03%
